Source: PubChem BioAssay (National Center for Advancing Translational Sciences (NCATS))
An excerpt weighted towards active compounds, which were near 11% of everything screened.
FLuc inh = inhibitors of firefly (Photinus pyralis) luciferase | P08659 | purified P. pyralis luciferase, luminescence, biochemical | Potency, µM (doses to about 115 µM), usual class: inhibitors | hit rate 2.5% among 76,000; further: nearly all actives have a fitted effect of over 65% in size
Target sequence (P08659 whole entry, looked up): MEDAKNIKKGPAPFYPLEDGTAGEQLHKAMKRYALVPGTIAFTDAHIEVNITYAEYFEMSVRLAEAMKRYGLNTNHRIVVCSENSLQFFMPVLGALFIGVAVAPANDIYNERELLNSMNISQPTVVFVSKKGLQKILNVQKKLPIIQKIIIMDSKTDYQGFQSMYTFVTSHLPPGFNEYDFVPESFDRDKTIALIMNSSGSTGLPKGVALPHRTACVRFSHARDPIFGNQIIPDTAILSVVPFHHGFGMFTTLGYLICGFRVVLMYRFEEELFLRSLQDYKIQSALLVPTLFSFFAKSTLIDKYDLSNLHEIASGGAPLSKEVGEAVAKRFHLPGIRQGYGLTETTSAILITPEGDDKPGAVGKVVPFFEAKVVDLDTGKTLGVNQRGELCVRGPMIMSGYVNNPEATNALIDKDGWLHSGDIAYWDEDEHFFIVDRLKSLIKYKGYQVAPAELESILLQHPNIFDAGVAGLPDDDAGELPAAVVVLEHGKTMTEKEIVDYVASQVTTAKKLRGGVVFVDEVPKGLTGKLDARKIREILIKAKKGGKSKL
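Biochemical qHTS: compound (6-point titration) added to 10uM D-luciferin plus 10uM ATP in Tris acetate pH 7.5 buffer with Mg, Tween-20 and BSA, then purified enzyme at 10nM; light output imaged.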
HEK cytotox = cytotoxic compounds in HEK 293 cells; HEK 293 viability, ATP luminescence (CellTiter-Glo), 48-72 h; Potency, µM (top dose mostly 115 µM), for inactives: at the highest dose activity change, negative = cytotoxicity, actives largely listed as inhibitors; hit rate 6.6% among 94,000; further: nearly all actives have a fitted effect of over 60% in size
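Cytotoxicity was scored by loss of ATP-coupled luminescence (CellTiter-Glo) in HEK 293 cells. Compound treatment ran 48 or 72 hr at 37 degree Celsius, 5% CO2, 95% humidity.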
hNpr1 antagonist = antagonists of human natriuretic peptide receptor Npr1; HEK293 hNpr1 GloSensor cGMP, ANP-stimulated luminescence; P16066; Potency, µM (doses to about 46.3 µM), without a hit: at the top dose activity change, negative = inhibition, actives largely listed as inhibitors; hit rate 1.6% among 76,000; calls by dose curve; further: nearly all actives have a fitted effect of over 60% in size
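HEK293 cells stably expressing human Npr1 and cGMP GloSensor pGS-40F, loaded 2 h with 2% GloSensor reagent, given compound 30 min at room temperature. Luminescence read before and 20 min after 0.1 nM hNppA.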
3T3 cytotox = NIH 3T3 cell cytotoxicity; AID 1345082; Potency, µM (doses to about 96.7 µM), inactives show top-dose activity change, negative = cytotoxicity, actives largely listed as inhibitors; hit rate 4.3% among 94,000; NIH 3T3 viability, CellTiter-Glo ATP luminescence, 48-72 h; further: nearly all actives have a fitted effect of over 55% in size
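ATP-dependent luminescence (CellTiter-Glo) served as the viability signal for NIH 3T3 cells treated with compound for 48 or 72 hr at 37 °C.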
* marks the source's active call; other numbers are inactive results; i = inactive; ? = inconclusive; / = no result given; ! = not confirmed by another sample; [ ] = dose if it differs, or a comment. Unless noted, the call rests on the fitted dose curve; in most records, active means well fitted curve in the direction sought with a large enough effect; inconclusive means small, poorly fitted or top-dose-only effect, or another doubt; inactive means no such curve, though single readings can be large; an effect the other way counts as inactive or inconclusive. On the % scale 0 is the no-effect control and ±100 the full control effect; potency means the concentration at half of the fitted maximal effect.

SMILES | FLuc inh | HEK cytotox | hNpr1 antagonist | 3T3 cytotox
CCN1C(=O)C2CC3(CCN(Cc4ccc5cc[nH]c5c4)CC3)CN2C1=O (stereo unspecified) | i | ? | -1.4% | -4.0%
CC1(COc2ccccc2)COc2ccc(C(=O)Nc3ccccc3)cc2N1 (stereo unspecified) | i | 70.8µM* | -6.4%[70.6 µM] | ?
COc1ccc(OCC2(C)COc3ccc(C(=O)NCc4ccc(F)cc4)cc3N2)cc1 (stereo unspecified) | i | 28.2µM* | -29.6%[70.6 µM] | 28.2µM*
Clc1ccc(-c2cnc3n2C[C@H](CNCc2ccc4c(c2)OCO4)OC3)cc1 | i | 89.1µM* | ? | ?
CC1=C[C@@H](CNC(=O)CCC(=O)O)[C@H](C(C)C)C[C@H]1CC(=O)N(C)Cc1ccccc1 | i | -7.1%[172 µM] | -0.2%[70.6 µM] | -13.8%[174 µM]
Cc1cc(C(=O)N(CCC(=O)NCCC(C)C)CCC(C)C)c(C)o1 | i | 31.6µM* | -15.9% | ?
O=C(NCCc1ccncc1)C1c2ccccc2C(=O)N(C2CCCCC2)C12CCCCC2 (stereo unspecified) | i | 39.8µM* | -29.7% | ?
Cc1cccc(NC(=O)Nc2ccc(C)n(CC(=O)N(C)C)c2=O)c1 | ? | 8.0% | 3.4% | i
O=C(NCc1ccc(F)cc1)C1CCN(C(=O)c2ccc(-c3cncnc3)cc2)CC1 | / | -15.4% | / | ?
CC(=O)Nc1ccc(CC(=O)N2CCC3(CCc4nn(Cc5ccccc5)c(=O)n4CC3)CC2)cc1 | / | -1.7% | / | -10.5%
Cc1ccc(C)c(C(O)Cn2ccn3nc(-c4cccc(Br)c4)cc3c2=O)c1 (stereo unspecified) | i | ? | -28.9% | ?
O=C(c1ccc(F)cc1)N1CCCC(C(=O)N2CCCC(c3nc4ccncc4[nH]3)C2)C1 (stereo unspecified) | / | -0.1% | / | -11.3%
O=C(NCCCN1CCCC1)c1ccc(-c2ccc(N3CCCCC3)nc2)cc1 | ? | ? | -0.1% | ?
CCc1cccc(NC(=O)CN2C(=O)NC(c3ccc(C)cc3)C3=C2COC3=O)c1 (stereo unspecified) | i | 28.2µM* | -15.9% | ?
Fc1ccccc1CN1CCNc2cnc(Nc3ccccc3)cc2C1 | i | 100µM* | ? | ?
Cc1c(F)cccc1NC(=O)Nc1cccc(-c2ccc(N3CCOCC3)nn2)c1 | 0.631µM* | -11.3% | ? | -26.4%
CCN(Cc1ccncc1)C(=O)c1cc(-c2cnn(CC)c2)nc2cc(C)ccc12 | ? | ? | -11.4% | 2.82µM*
O=C(C1CCCN([S+](=O)([O-])c2cccs2)C1)N1CCCC(c2nc3ccncc3[nH]2)C1 (stereo unspecified) | / | ? | / | -27.6%
O=C(NCc1ccccc1F)c1nc2sccn2c1-c1ccc(C(F)(F)F)cc1 | / | 31.6µM* | / | ?
O=C(Nc1cccnc1)c1ccc2c(c1)OCCN(c1cccc(OC(F)(F)F)c1)C2 | i | 28.2µM* | ? | ?
COc1cccc(CNC(=O)C2CCc3nnc(CNC(=O)NC(C)(C)C)n32)c1 (stereo unspecified) | / | -17.6% | / | -20.0%
CN1CCCC2(C1)CN(Cc1cccnc1)c1ccc(C(=O)NCc3cccs3)cc12 (stereo unspecified) | i | ? | 6.1%[70.6 µM] | ?
COc1ccc(C2Cn3cnc(C(=O)N4CCC(C(=O)NCc5ccccc5)CC4)c3CO2)cc1 (stereo unspecified) | i | 9.9% | -4.3% | i
COc1ccc2cc1Nc1ccc(cc1)C[C@H](NC(=O)Cc1cccc(Cl)c1)C(=O)N(C)[C@H](C(=O)NCCC(C)C)C2 | i | ? | -0.6% | 25.1µM*
COC(=O)N1CCCC(C(=O)N2CCCC(c3nc4ccncc4[nH]3)C2)C1 (stereo unspecified) | / | -8.0% | / | -7.3%
SMILES | FLuc inh | HEK cytotox | hNpr1 antagonist | 3T3 cytotox
O=C1CCN(CC(O)COc2ccccc2)c2ccccc2CN1C1CC1 (stereo unspecified) | / | 39.8µM* | / | ?
Cc1ccc(Nc2ccnc(N3CCCC(C(=O)NCc4ccccc4F)C3)n2)cc1 (stereo unspecified) | / | 10µM* | / | 14.1µM*
Cc1nn2c(c1-c1ccnn1C(C)C)N(C(=O)COc1ccccc1C(N)=O)CCC2 | i | -0.2%[172 µM] | 14.3%[70.6 µM] | 28.2µM*
COc1ccc(C(=O)NC2CCN(c3nccc(Nc4ccccc4OC)n3)CC2)cc1 | / | -17.6% | / | -6.2%
NCc1cccc(-c2cc(F)cc(F)c2)c1 | / | ? | / | 89.1µM*
COc1ccc(-c2cc(-c3c(C)noc3C)cc3c2C(=O)N(C)C3)cn1 | i | 79.4µM* | ? | ?
COc1cc(OC)cc(C(=O)N[C@@H]2CN(c3ncccn3)C[C@H]2CO)c1 | i | i | 2.2% | i
Cc1nn(-c2ccccc2)c2c1C(C(C)C)N(C1CCCN(C(=O)c3ccc(Cl)nc3)C1)C2=O (stereo unspecified) | / | 39.8µM* | / | ?
CCc1nc2c(c(-c3ccc(OC)cc3)n1)CCN(Cc1ccc(F)cc1)CC2 | / | ? | / | -6.5%
